Screens: PubChem, National Center for Advancing Translational Sciences (NCATS)
Rab9 promoter act: activators of Rab9 promoter | Huh7 Rab9 promoter-luciferase reporter, luminescence, 24 h | Potency, µM (top dose mostly 9.22 µM), without a hit: at the top dose activation, negative = inhibition, usual class: activators | 320,000 tested, 2.8% active; note: % of control where 0% means no effect; nearly all actives have a fitted effect of over 60% in size
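Using Huh7 cells stably transfected with Rab9 promoter–luciferase, compounds were incubated 24 h at 37 °C, 5% CO2; luciferase luminescence was read 10 min after reagent addition.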
KinaseGlo FLuc: counter-screen: inhibitors of Kinase-Glo firefly luciferase; AID 1379; Q27757; Kinase-Glo luciferase, ATP luminescence, 8 min; Potency, µM (series often up to 38.3 µM), inactives show top-dose activity change, negative = inhibition, actives largely listed as inhibitors; 200,000 tested, 0.28% active; note: % is set by controls: 0 for no effect and ±100 for the full control effect; nearly all actives have a fitted effect of over 60% in size
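Inhibition of Kinase-Glo luciferase light generation was assessed at 10 uM ATP in pH 7.2 imidazole buffer, with luminescence measured after eight minutes at ambient temperature.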
SMN2 splice up: increases expression of the SMN2 splice variant; HEK293 SMN2-luciferase splicing reporter, luminescence, 30-36 h; Potency, µM (highest dose often 46.1 µM), without a hit: at the highest dose activity change, positive = activation, hits mostly activators; 210,000 tested, 2.8% active; AID 1458; note: % of control where 0% means no effect; nearly all actives have a fitted effect of over 55% in size
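HEK293 cells carry an SMN2 […]–luciferase reporter in which exon 7 inclusion puts luciferase in frame. Cells were plated 10-12 h before compound addition, then incubated 30-36 h at 37C. ONE-Glo luminescence was read; sodium butyrate at 4.5 mM final served as control.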
FLuc modulator: inhibits or activates purified firefly luciferase, miR-21 counter-screen | P08659 | purified FLuc, Km substrates, luminescence inhibition | Potency, µM (highest dose often 57.5 µM), inactives show at the highest dose activity change, negative = inhibition, usual class: inhibitors | 360,000 tested, 6.9% active;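 note: plate controls were vehicle for no effect and reference inhibitor for full effect; nearly all actives have a fitted effect of over 55% in size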
Target sequence (P08659 whole entry, looked up): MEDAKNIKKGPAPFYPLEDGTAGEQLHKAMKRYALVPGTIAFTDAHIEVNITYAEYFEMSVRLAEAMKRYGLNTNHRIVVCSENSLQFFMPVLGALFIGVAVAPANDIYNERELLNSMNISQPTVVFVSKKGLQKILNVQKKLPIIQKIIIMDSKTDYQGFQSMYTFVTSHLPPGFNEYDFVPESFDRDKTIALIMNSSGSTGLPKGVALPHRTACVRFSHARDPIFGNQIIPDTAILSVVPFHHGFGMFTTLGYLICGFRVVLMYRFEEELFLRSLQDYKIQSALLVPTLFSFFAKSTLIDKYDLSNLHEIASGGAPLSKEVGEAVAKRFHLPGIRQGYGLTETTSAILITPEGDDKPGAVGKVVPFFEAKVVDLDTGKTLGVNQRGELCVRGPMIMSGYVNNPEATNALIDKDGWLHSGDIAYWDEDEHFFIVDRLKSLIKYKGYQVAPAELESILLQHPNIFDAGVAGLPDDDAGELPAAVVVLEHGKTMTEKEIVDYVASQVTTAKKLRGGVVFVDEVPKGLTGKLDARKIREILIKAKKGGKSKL
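Purified P. pyralis luciferase (10nM final) with 10uM D-luciferin and 10uM ATP (Km levels) in 50mM Tris acetate pH 7.5, 10mM Mg acetate, 0.01% Tween-20, 0.05% BSA; qHTS 6-point titration, ~60 µM downward; luminescence read.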
NPC1 prom act: NPC1 promoter activation | Huh7 NPC1 promoter luciferase reporter, 24 h | Potency, µM (doses to about 9.22 µM), for the others: at the top dose activation, hits mostly activators | 320,000 tested, 2.4% active | AID 485313; note: % of control where 0% means no effect; nearly all actives have a fitted effect of over 60% in size
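Stably transfected Huh7 (NPC1 promoter→luciferase), 1500 cells/well in Opti-MEM + 10% FBS, 2 h settle, then compound 24 h at 37 °C. Luminescence after 10 min with Amplite reagent.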
ELG1 genotoxic: genotoxicity induction in ELG1-luciferase HEK293T cells; Potency, µM (top dose mostly 46 µM), for inactives: at the highest dose activity change, positive = activation, most hits filed as activators; HEK293T ELG1-luciferase reporter, luminescence, 16 h; AID 504466; 330,000 tested, 1.3% active; note: % of control where 0% means no effect; nearly all actives have a fitted effect of over 60% in size
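Quantitative HTS format in 1536-well plates. HEK293T ELG1-luciferase reporter cells receive test compound and are incubated 16 hr at 37 °C, 5% CO2; ONE-Glo added, 30 min room temperature, then luminescence read.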
Active calls of the source: *; ? = inconclusive; nt = no result given; [ ] = remark or other dose. Rows were chosen to be rich in hits. Some 7.5% of all compounds tested hit in one or more screens of this group. Calls come from the whole dose curve; as a rule, active = well fitted curve in the direction sought with a large enough effect; inconclusive = small, poorly fitted or top-dose-only effect, or another doubt; inactive = no such curve, though single readings can be large; an effect the other way counts as inactive or inconclusive. Potency is the fitted concentration of half-maximal effect.

SMILES	Rab9 promoter act	KinaseGlo FLuc	SMN2 splice up	FLuc modulator	NPC1 prom act	ELG1 genotoxic
COc1ccc(C(=O)O/N=C(\N)Cc2cccs2)cc1OC	5%	nt	nt	5%	1%	13%
CN[C@H]1[C@@H](O[C@@H]2[C@H](O[C@@H]3[C@@H](O)[C@@H](O)[C@@H](N=C(N)N)[C@@H](O)[C@@H]3N=C(N)N)O[C@H](C)[C@@]2(O)C=O)O[C@@H](CO)[C@@H](O)[C@H]1O	nt	-3%[17.1 µM]	-1%[20.6 µM]	nt	nt	nt
COc1ccc(C2=NN(C(=O)c3ccco3)C(c3ccco3)C2)cc1OC (centres undefined)	3%	nt	nt	15µM*	-1%	-5%
CC1=Nc2ccccc2/C1=C/c1c(N)n2c(S(=O)(=O)C(C)C)nsc2nc1=O	-4%	2%	2%	24µM*	-3%	1%
O=C(O)/C=C/C(O)c1ccc(Cl)cc1 (centres undefined)	4%[46.1 µM]	-5%	-8%	27µM*	4%[46.1 µM]	-4%
COc1ccc(-n2c(C)cc(C(=O)COC(=O)c3ccc(O)cc3O)c2C)cc1	-16%	nt	nt	?	-4%	-4%
COc1ccc(CCNc2nc(-c3ccccn3)cs2)cc1OC	13%	nt	nt	-18%	-5%	-5%
COc1ccc(CCNC(=O)CCCn2nc(C)c3sc4ccccc4c3c2=O)cc1OC	nt	nt	nt	13µM*	nt	nt
COc1ccc(CNC(=O)CCc2c(C)nn(-c3ccc(N4CCCCC4)nn3)c2C)c(OC)c1	nt	nt	nt	-12%	nt	nt
Cc1ccc2c(c1)COc1c3ccc(C(=O)N4CCCCC4)cc3nn1-2	?	nt	nt	3.8µM*	3.2µM*	?
CCOc1cc(C(=O)Nc2nnc(C)s2)cc(OCC)c1OCC	-6%	2%	?	10%	1%	0%
Cn1cccc1/C=C1/SC(=S)N(CC(=O)O)C1=O	-2%	1%	79%	?	1%	0%
CN(C)c1ccc(C(CNS(=O)(=O)c2ccc(Br)cc2)N2CCCC2)cc1 (centres undefined)	nt	nt	nt	-4%	nt	nt
Clc1ccccc1Cn1nnc(-c2cccs2)n1	3.5µM*	1%	13µM*	15µM*	3.2µM*	18µM*
COc1ccccc1CNC(=O)C1CCN(S(=O)(=O)c2ccc(-n3cnnn3)cc2)CC1	-1%	nt	nt	0%	2%	-5%
O=C(CN1C(=O)NC2(CCCC2)C1=O)OCc1ccccc1F	3%	nt	nt	-2%	-3%	1%
O=C1NN(c2ccc(Br)cc2)C(=O)/C1=C\c1ccc(O)cc1O	4%	nt	nt	?	7%	-3%
CCCCNc1nc(C)nc2c1nc(-c1ccccc1)n2C(C)CCCN(CC)CC (centres undefined)	nt	1%	-12%	nt	nt	nt
COc1cccc(/C=C2\CCc3ccccc3C2=O)c1	?	nt	nt	0.15µM*	?	2.6µM*
Cc1ccc(-c2cn(-c3ccccc3F)c(=S)[nH]2)cc1	3.2µM*	nt	nt	?	?	15%
O=C(N/N=C/c1cc([N+](=O)[O-])ccc1O)NC12CC3CC(CC(C3)C1)C2	-2%	4%	-36%	?	14%	15µM*
O=C(Nc1ccc2oc(=O)ccc2c1)c1ccc2ccccc2c1	?	nt	nt	9.5µM*	?	9%
Cc1ccccc1-c1cncnc1NCCN1CCOCC1	nt	-5%	2%	nt	nt	nt
Cc1ccc2c(c1)c1ncnc(N3CCOCC3)c1n2C	0%	-3%	-19%	15µM*	-1%	7%
Cn1c(=NC(=O)c2cccc([N+](=O)[O-])c2)sc2ccccc21	2.8µM*	-4%	1.6µM*	0.34µM*	?	0.82µM*
SMILES	Rab9 promoter act	KinaseGlo FLuc	SMN2 splice up	FLuc modulator	NPC1 prom act	ELG1 genotoxic
COc1cc2cc3c(N)c(C(=O)NCc4ccco4)sc3nc2cc1OC	?	nt	nt	11µM*	?	?
O=[N+]([O-])c1ccc(NCc2ccccc2)nc1	24%	1%	?	21µM*	28%	?
CC(C)(C)C(=O)Nc1ccc(C(=O)Nc2cc(NC(=O)c3ccc(NC(=O)C(C)(C)C)cc3)cc(C(=O)O)c2)cc1	30%	nt	nt	4.3µM*	18%	12%
COc1ccc(S(=O)(=O)N2CCCCCC2)cc1C(=O)Nc1ccc(C(=O)N(C)C)cc1	-10%	nt	nt	1%	7%	1%
Cn1nnnc1SCC(=O)Nc1ccc(C(=O)N2CCN(Cc3ccccc3F)CC2)cc1	-2%	nt	nt	nt	-6%	0%
Cc1ccc(OCC(=O)N2CCN(S(C)(=O)=O)CC2)cc1	-4%	nt	nt	-2%	0%	4%
CC(Oc1ccc2c3c(c(=O)oc2c1)CCC3)C(=O)NCCCn1ccnc1 (centres undefined)	-1%	nt	nt	-1%	-4%	3%
COc1ccccc1N1CCN(S(=O)(=O)c2c(C)sc3ncn(CC(=O)Nc4ccc(C(F)(F)F)cc4)c(=O)c23)CC1	nt	nt	4%	4%	nt	nt
COc1ccc(/C=N/n2nnnc2N)c(OC)c1	3%	nt	nt	?	16%	13%
O=C(COC(=O)c1ccco1)Nc1ccccc1	-4%	-3%	12%	?	-2%	-1%
CCOC(=O)c1sc(NC(=O)c2cccc(S(=O)(=O)N(CC)CC)c2)cc1C	2%	-1%	-3%	?	14%	2%
Cc1cc(C)cc(-n2c(SCC(N)=O)nc3c(oc4ccccc43)c2=O)c1	nt	nt	0%	1%	nt	nt
Cc1ccc(/C=N/N2CCN(c3ccccc3)CC2)cc1	3.5µM*	-2%	?	-19%	?	?
CCc1ccc(NC(=O)N2CC(C)Oc3ccc(C)cc32)cc1 (centres undefined)	nt	nt	nt	-10%	nt	nt
COCCN1Cc2cccc(C(=O)Nc3ccc(C)c(C)c3)c2C1=O	16%	-9%	-1%	7.6µM*	-1%	10%
O=C(Nc1cccnc1)c1ccc(Oc2ccccc2)cc1	?	-11%	-5%	3.4µM*	?	4.1µM*
C[N+]1(CCCC[N+]2(C)CCCCCCC2)CCCCCCC1	nt	-7%[7.66 µM]	0%[9.22 µM]	nt	nt	nt
COc1cccc(C(=O)Nc2ccccc2C(=O)OCc2cc(=O)n3c(C)csc3n2)c1	nt	nt	nt	-5%	nt	nt
Cc1ccc(C(=O)OCC(=O)NNC(=O)c2cccs2)c(O)c1	-2%	nt	nt	6%	1%	10%
CC(C)Cn1c(/C=C/c2ccccc2)nc2ccccc21	2.8µM*	nt	nt	4.8µM*	?	4%
Cc1ccc2oc(C(=O)NCCC3CCCCO3)c(C)c2c1 (centres undefined)	0.45µM*	nt	nt	2.7µM*	0.56µM*	3.7µM*
Cc1cccc(C(=O)N[C@H](C(=O)Nc2ncc(C)s2)C(C)C)c1	-31%	4%	14µM*	-9%	-21%	?
CC1CCC(NC(=O)c2cc3ccccc3cc2O)CC1 (centres undefined)	2.2µM*	nt	nt	5.4µM*	?	13%
O=C1c2ccccc2NC(c2ccc3c(c2)OCCO3)N1c1ccc2c(c1)OCCO2 (centres undefined)	1.6µM*	-5%	3.5µM*	11µM*	1µM*	2.1µM*
COc1cccc(C(=O)Nc2ccc(C)cc2)c1	1µM*	-15%	11µM*	6µM*	1.4µM*	1.8µM*
